# Records with an inconclusive call do not appear. Where a call stands in place of a potency, no number is given. Calls of active or inactive are those of the source. Calls come from the whole dose curve. Square brackets hold non-standard residues; d marks the D form. Peptide text beside a SMILES is read from it. * marks the point of attachment. Benzoyl(4-tBu) = CC(C)(C)c1ccc(C(=O)*)cc1; Lys(Et2) = CCN(CC)CCCC[C@H](N)C(=O)O
# Key:
# [1] = Cytotoxicity counterscreen for inhibitors of SARS-CoV-2 cell entry (AID 1645845); settings: cell viability (SARS-CoV-2 entry assay cells); series mostly up to 57.1 µM; note: nearly all actives have a fitted effect of over 50% in size
# Outline: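 Expi293F/hACE2 cells seeded overnight; cpd pin-transferred in DMSO, 1 h preincubation, + media, 48 h 37 C 5% CO2; ATPLite 1step luminescence; normalized to cells and no cells.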
# [2] = Primary qHTS to identify inhibitors of SARS-CoV-2 cell entry (AID 1645846); settings: SARS-CoV-2 pseudovirus cell entry assay, luminescence; activity change, negative = inhibition: at 57.1 µM (top of the series) unless noted; note: nearly all actives have a fitted effect of over 45% in size
# Outline: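 Using luciferase-reporting pseudoviruses carrying Wuhan-Hu-1 spike, the screen tracks entry into stably ACE2-expressing cells over 48 hr. Activity is expressed relative to spike particles versus particles lacking any fusion protein.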
# Potency is the fitted concentration of half-maximal effect.
smiles,measurement,setting,value
CCS(=O)(=O)N1CCC(C(C)n2c(C)c(C(=O)NCc3c(OC)cc(C)[nH]c3=O)c3ccccc32)CC1 (centres undefined),Potency,[1],inactive
same,"activity change, negative = inhibition",[2],-8.61%
N=C(N)c1ccc2nc(-c3cc(CC(=O)N[C@@H](CC(=O)O)C(=O)O)cc(-c4cc(S(N)(=O)=O)ccc4O)c3O)[nH]c2c1,Potency,[1],inactive
same,Potency,[2],inactive
CCN(c1cc(-c2ccc(CN3CCOCC3)cc2)cc(C(=O)NCc2c(C)cc(C)[nH]c2=O)c1C)C1CCOCC1,Potency,[1],inactive
same,Potency,[2],inactive
CCc1cc(/C(C)=N/OCc2ccc(C3CCCCC3)c(C(F)(F)F)c2)ccc1CN1CC(C(=O)O)C1,Potency,[1],inactive
same,Potency,[2],inactive
CC(=O)[C@]1(N)Cc2c(O)c3c(c(O)c2[C@@H](O[C@H]2C[C@H](O)[C@H](O)CO2)C1)C(=O)c1ccccc1C3=O,Potency,[1],inactive
same,Potency,[2],inactive
CCN(CC)CCCC[C@H](NC(=O)[C@H](CC(C)C)NC(=O)[C@H](C)NC(=O)[C@H](Cc1ccccc1)NC(=O)c1ccc(C(C)(C)C)cc1)C(=O)N[C@@H](CO)C(=O)OC ({Benzoyl(4-tBu)}-FAL[Lys(Et2)]S-OMe),Potency,[1],inactive
same,Potency,[2],inactive
Cc1c(NC(=O)c2cc3c(s2)CCCC3)cccc1-c1cn(C)c(=O)c(Nc2ccc(C3C(=O)N(C)CCN3C)cc2)n1 (centres undefined),Potency,[1],inactive
same,Potency,[2],inactive
COc1c(Nc2ncc(Cl)c(N[C@H]3[C@H](C(N)=O)[C@@H]4C=C[C@@H]3C4)n2)ccc2c1CCC(N1CCOCC1)CC2 (some centres undefined),Potency,[1],inactive
same,"activity change, negative = inhibition",[2],-55.4%
Nc1ncnc2c1ncn2[C@@H]1O[C@H](CO)C[C@H]1O,Potency,[1],inactive
same,"activity change, negative = inhibition",[2],-13%
CC(C)C(N)C(=O)OCC(CO)OCn1cnc2c(=O)[nH]c(N)nc21 (centres undefined),Potency,[1],inactive
same,"activity change, negative = inhibition",[2],-6.77%
COCCNc1cc(NC(=O)N2CCCc3cc(CN4CCN(C)CC4=O)c(C=O)nc32)ncc1C#N,"activity change, negative = cytotoxicity",[1],2.9% [at 11.3 µM] (inactive)
same,"activity change, negative = inhibition",[2],-9.55% [at 11.3 µM]
CC(=O)N1CCN(c2ccc(NC(=O)Cc3cnc(-c4ccnc(F)c4)c(C)c3)nc2)CC1,Potency,[1],inactive
same,"activity change, negative = inhibition",[2],0.388%
O=C(c1ccc(NS(=O)(=O)c2cccc3cccnc23)cc1)N1CCN(CC2CC2)CC1,Potency,[1],inactive
same,"activity change, negative = inhibition",[2],-15.9%
C[C@H](Nc1ncnc2nc[nH]c12)c1cc2ccc(F)cc2nc1-c1ccccn1,Potency,[1],inactive
same,"activity change, negative = inhibition",[2],-9.43%
CCN(C(=O)c1ccccc1OC)c1cc2c(cc1N1CCNC[C@H]1C)n(C)c(=O)n2C,Potency,[1],inactive
same,"activity change, negative = inhibition",[2],-9.57%
Cc1cc(-c2cnn3c(NCC4CC(C)(O)C4)cc(Oc4cccnc4)nc23)ccc1C(=O)NC1CC1 (centres undefined),"activity change, negative = cytotoxicity",[1],4.49% [at 5.25 µM] (inactive)
same,"activity change, negative = inhibition",[2],-11.3% [at 5.25 µM]
CC1Cc2ccccc2N1C(=O)Cc1nc(N2CCOCC2)cc(=O)[nH]1 (centres undefined),Potency,[1],inactive
same,"activity change, negative = inhibition",[2],-26.2%
COc1ccc2c(c1)CC[C@@H]1[C@@H]2CC[C@]2(C)[C@@H](NCCCCCCN3C(=O)C=CC3=O)CC[C@@H]12,Potency,[1],inactive
same,Potency,[2],inactive
OCCn1cc(-c2ccc3c(c2)CC/C3=N\O)c(-c2ccncc2)n1,Potency,[1],inactive
same,Potency,[2],inactive
C[C@]1(C(=O)N(CCCC(=O)O)Cc2cccc(Cl)c2)CCN1C(=O)c1csc2ccccc12,Potency,[1],inactive
same,"activity change, negative = inhibition",[2],-20.2%
O=C(NCC(=O)N1CC[C@H](NC2CCC(O)(c3ccc(-c4ncccn4)cn3)CC2)C1)c1cccc(C(F)(F)F)c1 (some centres undefined),Potency,[1],inactive
same,"activity change, negative = inhibition",[2],-29.7%
Cn1cc(-c2nc(N[C@@H]3CCCC[C@@H]3N)c(F)c3c2C(=O)NC3)cn1,outcome,[1],inactive [at 5.25 µM]
same,"activity change, negative = inhibition",[2],4.2% [at 5.25 µM]
CN1C(N)=N[C@](C)(c2cc(NC(=O)c3ccc(F)cn3)ccc2F)CS1(=O)=O,Potency,[1],inactive
same,"activity change, negative = inhibition",[2],-0.893%
O=C(COCC(=O)N1CCN(C(c2ccccc2)c2ccccc2)CC1)Nc1ccc(Cl)cc1C(=O)O,Potency,[1],inactive
same,"activity change, negative = inhibition",[2],-0.414%
CCO[C@@H]1OC(=O)C[C@@H]1NC(=O)[C@@H]1CCCN2C(=O)CC[C@H](NC(=O)c3nccc4ccccc34)C(=O)N12,Potency,[1],inactive
same,"activity change, negative = inhibition",[2],-4.46%
Cn1cc(-c2ccc3c(c2)CCN3C(=O)Cc2cccc(C(F)(F)F)c2)c2c(N)ncnc21,Potency,[1],inactive
same,"activity change, negative = inhibition",[2],3.56%
CC(=O)Nc1ccc(C(=O)NC(C)(C)C)cc1,Potency,[1],inactive
same,Potency,[2],inactive
CC1(C)OC2=C(C(=O)c3ccccc3C2=O)[C@H](NCc2ccccc2)[C@@H]1O,Potency,[1],10 µM (active)
same,Potency,[2],3.16 µM (active)
COc1ccc(Cl)c(Nc2nc3ccccc3nc2NS(=O)(=O)c2cccc(NC(=O)C(C)(C)N)c2)c1,Potency,[1],inactive
same,"activity change, negative = inhibition",[2],-26.9%
C/C=C1\NC(=O)[C@H]2CSSCC/C=C\[C@H](CC(=O)N[C@H](C(C)C)C(=O)N2)OC(=O)[C@H](C(C)C)NC1=O,Potency,[1],6.31 µM (active)
same,Potency,[2],7.08 µM (active)
Cc1ccc(NC(=O)Nc2nnc(Sc3ncnc4cc(OCCCN5CCOCC5)ccc34)s2)cc1,Potency,[1],inactive
same,Potency,[2],inactive
CC(C)(C)C(=O)CN1C(=O)[C@H](NC(=O)Nc2cccc(C(=O)O)c2)CN(C2CCCCC2)c2ccccc21,Potency,[1],inactive
same,"activity change, negative = inhibition",[2],-4.52%
CNc1nc(Nc2cnn([C@H]3CCN(C4COC4)C[C@@H]3F)c2Cl)ncc1C(F)(F)F,Potency,[1],inactive
same,Potency,[2],inactive
CC(=O)N[C@H]1CSSC[C@@H](C(N)=O)NC(=O)[C@H](C(C)C)NC(=O)[C@H](C)NC(=O)[C@H](Cc2cnc[nH]2)NC1=O,Potency,[1],inactive
same,Potency,[2],inactive
CCNC(=O)Nc1ncc(-c2cc(-c3c(C)cc(OC)cc3C)nc(-c3cnccn3)n2)s1,Potency,[1],inactive
same,"activity change, negative = inhibition",[2],-1.07%
O=C1CC[C@H](N2Cc3c(OCc4ccc(CN5CCOCC5)cc4)cccc3C2=O)C(=O)N1,Potency,[1],inactive
same,"activity change, negative = inhibition",[2],-23.3%
C[C@@H]1N=C(N)NC(N(C)C)=N1,Potency,[1],inactive
same,"activity change, negative = inhibition",[2],-14.7%
Cc1c[nH]c2nc(Nc3ccc(N4CCN(C)CC4)c(F)c3)nc(-c3cccc(CC#N)c3)c12,Potency,[1],8.91 µM (active)
same,Potency,[2],2.51 µM (active)
Fc1ccc(-c2nc(-c3ccccc3F)[nH]c2-c2ccncc2)cc1,Potency,[1],inactive
same,"activity change, negative = inhibition",[2],-6.32%
OC1CCC([C@H](O)C[C@H]2c3c(F)cccc3-c3cncn32)CC1 (some centres undefined),Potency,[1],inactive
same,Potency,[2],inactive
C[C@@H]1[C@H](O)[C@@H](C)/C=C/C=C/C=C/C=C/C=C/C=C/C=C/[C@H](O[C@@H]2O[C@H](C)[C@@H](O)[C@H](N)[C@@H]2O)C[C@@H]2O[C@](O)(C[C@@H](O)C[C@@H](O)[C@H](O)CC[C@@H](O)C[C@@H](O)CC(=O)O[C@H]1C)C[C@H](O)[C@H]2C(=O)O,Potency,[1],inactive
same,Potency,[2],inactive
COc1ccc(-c2oc3c(CC=C(C)C)c(OC4O[C@H](CO)[C@@H](O)[C@H](O)[C@H]4O)cc(O)c3c(=O)c2OC2O[C@@H](C)[C@H](O)[C@@H](O)[C@H]2O)cc1 (some centres undefined),Potency,[1],inactive
same,"activity change, negative = inhibition",[2],-18.5%
CC(C)N(CCCNC(=O)Nc1ccc(C(C)(C)C)cc1)C[C@H]1O[C@@H](n2ccc3c(N)ncnc32)[C@H](O)[C@@H]1O,Potency,[1],inactive
same,"activity change, negative = inhibition",[2],-9.11%
CC(C)C[C@@H]1NC(=O)[C@@H](C(C)C)NC(=O)[C@@H]2CCCN2C(=O)[C@@H](CC(=O)O)NC(=O)[C@@H](Cc2c[nH]c3ccccc23)NC1=O (cyclo(L[dW][dD]P[dV])),Potency,[1],inactive
same,"activity change, negative = inhibition",[2],-6.47%
C=C1[C@H](OC(=O)/C=C(\C)CC)C[C@@H](C(C)C)[C@@H]2[C@H]([C@@H](C)OC(C)=O)C(=O)C[C@@H]12,Potency,[1],inactive
same,"activity change, negative = inhibition",[2],-14.8%
CC(C)(c1ccc(OCC(O)CO)cc1)c1ccc(OCC(O)CCl)cc1 (centres undefined),Potency,[1],inactive
same,"activity change, negative = inhibition",[2],-34.4%
Cc1ccc(NC(=O)c2ccc(CN3CCNCC3)cc2)cc1Nc1nccc(-c2cccnc2)n1,Potency,[1],25.1 µM (active)
same,"activity change, negative = inhibition",[2],-27.5%
CN(C)C(N)=NC(=N)N,outcome,[1],inactive [setting not given]
same,outcome,[2],inactive [setting not given]
COc1ccc(S(=O)(=O)N[C@@H](CNc2nc(C)nc(N3CCC(c4ccc5c(n4)NCCC5)CC3)c2C)C(=O)O)cc1,Potency,[1],inactive
same,"activity change, negative = inhibition",[2],-3.98%
CCn1c(N)c(C(=O)NC)c(=O)c2ccc(C#CC(C)(O)COC)nc21 (centres undefined),Potency,[1],inactive
same,"activity change, negative = inhibition",[2],2.21%
CCC(=O)O[C@]1(C(=O)CO)CC[C@H]2[C@@H]3CCC4=CC(=O)CC[C@]4(C)[C@H]3CC[C@@]21C,Potency,[1],inactive
same,Potency,[2],inactive
C[C@H]1O[C@H](O[C@H]2[C@H](O)[C@@H](O)[C@@H](O[C@H]3[C@H](O)[C@@H](O)C(O)O[C@@H]3CO)O[C@@H]2CO)[C@H](O)[C@@H](O)[C@@H]1N[C@H]1C=C(CO)[C@@H](O)[C@H](O)[C@H]1O (some centres undefined),Potency,[1],inactive
same,"activity change, negative = inhibition",[2],-16.5%
COC(=O)C1=C(C)NC(c2ncc(F)cc2F)=N[C@H]1c1ccc(F)cc1Cl,Potency,[1],inactive
same,Potency,[2],inactive
Nc1nc2cc(-c3ccc4ncc(C(=O)N5CCOCC5)n4c3)ccc2o1,Potency,[1],inactive
same,Potency,[2],inactive
CC1(C)CN(C(=O)c2ccc(-c3cccc4nc(NC(=O)C5CC5)nn34)cc2)C1,Potency,[1],inactive
same,"activity change, negative = inhibition",[2],-61.8%
CCOCc1nc2c(N)nc3ccccc3c2n1CC(C)(C)O,Potency,[1],inactive
same,"activity change, negative = inhibition",[2],-25%
Nc1ncnc2c1c(COc1cccc(Cl)c1)nn2C1CCOCC1,Potency,[1],inactive
same,Potency,[2],inactive

# From PubChem BioAssay (NCATS)
